PubChem BioAssay (NCATS)
Values joined by “and” are separate entries in the source; they are usually repeats but may differ in a detail not shown here. Identical values can stand only once. Records with an inconclusive call do not appear. A call without a number means that no potency is given here. Unmarked numbers belong to inactive results. Active and inactive are the calls of the source. Calls follow the shape of the dose curve; as a rule, active = well fitted inhibition curve with a large enough effect; inconclusive = small, poorly fitted or top-dose-only effect; inactive = flat fitted curve, though single readings scatter.

The compounds below were run on Zika virus NS2B-NS3 protease (assay: Primary screen GU AMC qHTS for Zika virus inhibitors (AID 1347154; also: nearly all actives have a fitted effect of over 70% in size)). Conditions: Zika NS2B-NS3 unlinked protease, AMC fluorogenic substrate; series mostly up to 54.1 µM; activity change, negative = inhibition: at the top concentration.
Method in brief: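 Fluorogenic AMC-substrate cleavage by noncovalent NS2B-NS3 protease complex (25 nM, pH 8.0 Tris buffer with Tween 20) followed for 15 minutes at room temperature (~20% conversion). Percent inhibition from ex340/em450 signal change, fitted by 4-parameter Hill equation.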
Potency is read from the fitted curve at half-maximal effect.

SMILES | activity change, negative = inhibition [%] | Potency
CC(C)[N+]1(C)[C@@H]2CC[C@H]1CC(OC(=O)C(CO)c1ccccc1)C2 (some centres undefined) | 8.78 | 
Cc1ccc(S(=O)(=O)NC(=O)NN2CC3CCCC3C2)cc1 (centres undefined) |  | inactive
CCOC(=O)C1=C[C@@H](OC(CC)CC)[C@H](NC(C)=O)[C@@H](N)C1 | -0.505 | 
CCCCCCCCOc1ccccc1C(=O)Nc1ccc(C(=O)OCC[N+](C)(CC)CC)cc1 | -3.64 | 
COc1cc2nc(N3CCN(C(=O)C4CCCO4)CC3)nc(N)c2cc1OC (centres undefined) |  | 31.6 µM (active) and 24.1 µM (active)
COCCCOc1ccnc(CS(=O)c2nc3ccccc3[nH]2)c1C (centres undefined) |  | inactive
O=C(NC(Cc1cc(=O)[nH]c2ccccc12)C(=O)O)c1ccc(Cl)cc1 (centres undefined) |  | inactive
CCCS(=O)c1ccc2nc(NC(=O)OC)[nH]c2c1 (centres undefined) |  | inactive
CCOC(=O)c1c(C)n(C)c2ccc(O)cc12 |  | inactive
C=CCc1cc(OC)c(O)c(C(=O)NCCO)c1 | -23.2 | 
O=c1oc2cc(O)ccc2s1 | -0.693 | 
Oc1ccc(OCc2ccccc2)cc1 |  | inactive
CN(C)CCc1c[nH]c2ccc(Cn3cncn3)cc12 | 5.81 | 
Nc1cc(C(Cl)=C(Cl)Cl)c(S(N)(=O)=O)cc1S(N)(=O)=O |  | inactive
CC1=C(C)C(=O)C(C(CCCCCC(=O)O)c2ccccc2)=C(C)C1=O (centres undefined) |  | inactive
Cn1c(NCCN(CCO)CCCc2ccc([N+](=O)[O-])cc2)cc(=O)n(C)c1=O |  | inactive
CCN(CC)CCOc1ccc(Cc2ccccc2)cc1 |  | inactive
Cc1cccc(CN2CCN(C(c3ccccc3)c3ccc(Cl)cc3)CC2)c1 (centres undefined) |  | inactive
CC(C)c1ccc2oc3nc(N)c(C(=O)O)cc3c(=O)c2c1 |  | 15.8 µM (active)
